Assay outcomes from PubChem BioAssay.
Pf growth 48h: P. falciparum growth inhibition at 48 hours (one generation) | Potency, µM (titrated, usually from 28.7 µM), inactives show at the highest dose activity change, negative = inhibition, hits mostly inhibitors | hit rate 5.9% among 310,000 | P. falciparum luciferase growth in erythrocytes, 48 h; further: on the % scale 0 is the no-effect control and ±100 the full control effect
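In quantitative HTS format, infected erythrocytes bearing luciferase-reporter parasites were treated for a single generation at 37 C. Luminescence after adding detection reagent served as the growth measure.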
NS1 inh: influenza NS1 inhibition | hit rate 0.4% among 270,000 | Potency, µM (titrated, usually from 46.1 µM), without a hit: at the highest dose activity, positive = more growth; calls by dose curve; further: actives are rising curves; nearly all actives have a fitted effect of over 50% in size
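A cell-based growth assay was used: compounds that relieve NS1-induced slow growth of budding yeast raise OD600. Assay medium was yeast nitrogen base with ammonium sulphate and -URA supplement, pH 6.0, with 2% galactose.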
AMA1 RON2 block: disrupts binding of P. falciparum AMA1 to RON2; AlphaScreen AMA1-biotinylated RON2 peptide binding; Potency, µM (highest dose often 58.2 µM), without a hit: at the top dose activity change, negative = inhibition, hits mostly inhibitors; hit rate 0.2% among 360,000;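 further: 0% = vehicle wells and -100% = peptide control; nearly all actives have a fitted effect of over 45% in size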
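AMA1 (3D7) with his tag at 25 nM final met compounds first, then biotinylated RON2 peptide at 25 nM; detection used donor plus acceptor beads, 10 µg/mL apiece, read by AlphaScreen after 30 min at room temperature.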
Pf growth 96h: P. falciparum growth inhibition at 96 hour, primary screen for plastid delayed-death inhibitors | P. falciparum luciferase reporter growth, 96 h | Potency, µM (highest dose often 28.7 µM), for the others: at the top dose activity change, negative = inhibition, actives largely listed as inhibitors | hit rate 6.9% among 320,000; further: on the % scale 0 is the no-effect control and ±100 the full control effect
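P. falciparum expressing integrated firefly luciferase, in erythrocytes at 2% hematocrit, 0.05% parasitemia, incubated with compounds 96 h at 37 C, 5% CO2. Growth inhibition read as loss of luminescence; two-generation exposure targets delayed-death apicoplast inhibitors.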
Sm TGR block: blocks Schistosoma mansoni thioredoxin glutathione reductase; Q962Y6; hit rate 3% among 360,000; purified TGR, DTNB reduction, TNB absorbance 405 nm; Potency, µM (highest dose often 114 µM), inactives show top-dose activity change, negative = inhibition, usual class: inhibitors; further: on the % scale 0 is the no-effect control and ±100 the full control effect; nearly all actives have a fitted effect of over 60% in size
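Kinetic colorimetric format: TGR-catalysed, NADPH-driven DTNB reduction monitored via TNB absorbance. Enzyme dispensed at 20 nM; compound exposure 15 min at room temperature before reaction start.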
* = called active by the depositor; ? = inconclusive; . = not tested or not shown; [ ] = another dose, or the depositor's remark. Hits are enriched below; roughly 11% of the tested compounds scored in any of these assays. Unless noted, the call rests on the fitted dose curve; in most records, active means well fitted curve in the direction sought with a large enough effect; inconclusive means small, poorly fitted or top-dose-only effect, or another doubt; inactive means no such curve, though single readings can be large; an effect the other way counts as inactive or inconclusive. Potency means the concentration at half of the fitted maximal effect.

SMILES	Pf growth 48h	NS1 inh	AMA1 RON2 block	Pf growth 96h	Sm TGR block
C=CCn1c(N)cc(=O)nc1SC(CC)C(=O)Nc1ccc(C(C)=O)cc1 (centres undefined)	4.6%	15.0%	-4.4%	18.5%	-8.2%
COc1ccc(Nc2ncc3c(n2)CC(c2ccc(OC)cc2)CC3=O)cc1 (centres undefined)	?	15.8%	-5.3%	9.28µM*	-0.8%
CCOc1ccc(S(=O)(=O)n2ccc(C)n2)c2ccccc12	10.4µM*	1.0%	-10.7%	?	1.8%
CCC1CCCCN1C(=O)c1ccc2c(c1)N(Cc1cccc(Cl)c1)C(=O)c1ccccc1S2(=O)=O (centres undefined)	.	.	.	.	2.8%
O=C(Nc1ccc(Cl)c(S(=O)(=O)N2CCOCC2)c1)c1ccc(OCC2CCCO2)cc1 (centres undefined)	11.7µM*	.	-6.3%	4.15µM*	-7.3%
COc1ccccc1C1=NOC(Cn2c(NCCCO)nc3c2c(=O)n(C)c(=O)n3C)C1 (centres undefined)	17.9%	-2.6%	-20.8%	-16.4%	19.7%
Cc1ccc(NC(=O)COc2ccc(-c3nn(C)c(=O)c4ccccc34)cc2)c(C)c1	.	.	.	.	-1.2%
O=C(NCCO)C(=O)NCC(c1cccs1)S(=O)(=O)c1ccc(F)cc1 (centres undefined)	.	.	-1.8%	.	.
COc1cccc(CNc2ccc(F)c([N+](=O)[O-])c2)c1O	8.7%	.	-18.9%	20.0%	1.7%
CCn1c(=O)cc(SCC(=O)Nc2cccc(C)n2)c2ccccc21	-15.8%	.	14.1%	7.6%	5.8%
COc1ccc(C(=O)c2nc3ccccc3n2C(C)C)cc1	-11.6%	-3.0%	-1.1%	35.3%	31.6µM*
O=C(Cc1ccc(Cl)cc1)NCC(=O)N1CCN(Cc2ccccc2)CC1	3.3%	7.9%	-11.5%	?	-8.6%
CCN1CCN(c2nc3c(c(=O)[nH]c(=O)n3C)n2Cc2ccccc2)CC1	0.0%	7.7%	9.1%	14.5%	0.4%
Cc1cc(NC(=O)CSc2nc(=O)cc(N)n2-c2ccc(C)c(C)c2)no1	?	11.2%	-6.5%	?	1.2%
N#Cc1ccc2c(c1)NC(=O)C1CCCN21 (centres undefined)	?	9.8%	7.7%	11.0%	20µM*
O=c1c2c3c(sc2n(CCN2CCOCC2)c(=O)n1Cc1ccco1)CCCCC3	?	?	-7.8%	2.62µM*	-6.1%
CCOC(=O)C1CCCN(CC(=O)c2ccc(F)cc2)C1 (centres undefined)	7.8%	-7.7%	-20.4%	12.3%	17.8µM*
CCOC(=O)C1=CNS(=O)(=O)NC1c1ccc(C#N)cc1 (centres undefined)	.	.	20.6%	.	.
CCOC(=O)c1cnc2ccccc2c1NCCc1ccc(OC)c(OC)c1	11.7µM*	-1.0%	?	1.65µM*	6.0%
COc1cc(OC)c(OC)cc1/C=C/C(=O)c1ccc(NS(=O)(=O)c2ccc(C)cc2)cc1	9.28µM*	?	11.5%	13.1µM*	-4.0%
C=CCOc1ccc(/C=C/C(=O)OCC(=O)NNC(=O)c2ccccc2F)cc1	.	.	72.5%	.	.
COc1ccc(Cl)cc1NC(=O)CN(C)C(=O)CCc1nc2ccccc2c(=O)[nH]1	-21.4%	.	-0.5%	?	0.9%
CN1C(=O)CC(N2CCC(C(N)=O)CC2)C1=O (centres undefined)	12.6%	7.0%	-14.1%	?	-16.2%
CCOC(=O)C1CCCN(Cc2ccc(OCc3ccccc3)c(OC)c2)C1 (centres undefined)	-48.3%	-12.9%	-20.7%	13.1µM*	-18.6%
CN(C)CCN(C(=O)c1cccc2ccccc12)c1nc2cc3c(cc2s1)OCO3	9.28µM*	-14.4%	-29.1%	?	3.1%
SMILES	Pf growth 48h	NS1 inh	AMA1 RON2 block	Pf growth 96h	Sm TGR block
CC(=O)Nc1ccc(NC(=O)C(C)OC(=O)C2(c3ccc(Cl)cc3)CCCC2)cc1 (centres undefined)	9.28µM*	-13.6%	-3.8%	11.7µM*	-0.8%
COc1ccc2cc(CCNC(=O)c3ccc(S(=O)(=O)N4CCOCC4)cc3)c(=O)[nH]c2c1	10.4µM*	-19.2%	-12.2%	?	1.3%
O=C(NCc1ccc(F)cc1)c1cc2ccccn2n1	19.5%	-38.2%	14.4%	3.7µM*	4.0%
Nc1c(C(=O)Nc2ccc(F)cc2)sc2nc(-c3ccco3)ccc12	-19.6%	-47.9%	27.6%	-14.5%	?
C=CCn1c(O)c(N=Nc2c(C)n(C)n(-c3ccccc3)c2=O)c(=O)[nH]c1=S	-21.5%	-18.2%	33.0%	6.57µM*	1.9%
Cc1[nH]nc2ncc(C(=O)c3cc(F)ccc3O)cc12	.	-5.3%	1.0%	?	0.0%
CC1CN(c2nc3ccccc3nc2SCC(=O)Nc2cccc(C(F)(F)F)c2)CC(C)O1 (centres undefined)	.	.	25.2%	.	.
COc1ccc(CNC(=O)C(OC(C)=O)c2ccccn2)cc1 (centres undefined)	29.2%	-10.7%	30.0%	14.7µM*	-0.5%
CC1/C(=N/O)CC(c2ccccc2)N(C)C1c1ccccc1 (centres undefined)	13.1µM*	-16.7%	-5.3%	?	2.3%
CCc1ccccc1N1CC(c2nc3ccccc3n2Cc2cccc(C)c2)CC1=O (centres undefined)	.	.	.	.	-1.2%
CCCCN(CC)CCNC(=O)Cn1cnc2sc(C)c(S(=O)(=O)N3CCN(c4ccccc4OC)CC3)c2c1=O	.	.	.	.	2.3%
Cc1cc(=O)n2nc(-c3ccccc3)sc2n1	101.0%	-10.0%	-5.6%	.	-0.4%
CC(C)(C)N(C(=O)Cn1nnc(-c2ccc(F)cc2)n1)C(C(=O)NC1CCCC1)c1ccncc1 (centres undefined)	?	0.8%	-3.0%	8.28µM*	-23.8%
CC(C)NC(=O)CSc1nc2ccccc2n1CC(=O)N1CCc2ccccc21	?	-20.9%	-0.4%	13.1µM*	0.3%
CCOC(=O)c1c(NC(=S)Nc2ccc(F)cc2)sc2c1CCC2	.	-2.9%	40.8%	?	-30.3%
CN1C=Nc2c(ncn2C2CCC(CO)O2)C1O (centres undefined)	.	.	1.0%	.	.
Cc1ccc(C(OCC(O)CNCc2ccc(F)cc2)c2ccccc2)cc1 (centres undefined)	.	5.8%	-13.6%	4.65µM*	1.4%
CC1CC(NC(=O)Cc2ccc(Br)cc2)CC(C)(C)C1 (centres undefined)	11.7µM*	-1.0%	10.5%	?	28.8%
O=[N+]([O-])c1ccc(NC2CCN(Cc3ccccc3)CC2)c2ccncc12	1.65µM*	-3.8%	-1.1%	?	-0.4%
CCOC(=O)c1cnc2ccc(OC)cc2c1NCCN1CCOCC1	?	-1.9%	-0.2%	?	-2.7%
CCN(CCn1cccn1)Cc1nc(Cc2cccc(F)c2)no1	0.0%	-4.4%	7.0%	?	-5.7%
CCN(C(=S)Nc1cccnc1)c1cccc2ccccc12	?	3.6%	3.5%	?	?
CCN1c2ccccc2-c2nc(SCC(=O)Nc3cc(OC)cc(OC)c3)ncc2S1(=O)=O	.	.	.	.	0.5%
Cc1cccc(-c2cc3nc(C)c(C)c(NCCCn4ccnc4)n3n2)c1	1.65µM*	-2.7%	-15.7%	?	9.6%
Cc1ccc(C)c(N2CCN(C(=O)C34CC5CC(C3)CC(n3nnc(C)n3)(C5)C4)CC2)c1	10.4µM*	0.6%	-10.9%	?	-0.8%
Cc1cccc(CN2CCCC(C(=O)c3cccc(OC(C)C)c3)C2)n1 (centres undefined)	?	4.5%	14.7%	-19.3%	0.7%[57.1 µM]
O=C(CN1CCCCC1)NCC(=O)Nc1ccc(Br)cc1C(=O)c1ccccc1	-3.1%	2.8%	6.2%	122.0%	4.8%
